Assay results taken from PubChem BioAssay AID488977 (Johns Hopkins Ion Channel Center, 2010).
The campaign covered roughly 310,000 compounds. About 1,500 (0.48%) were called active.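 How the source made its calls: active means initial fluorescence not abnormally high and integrated response B-score, plate-corrected, over 3 SD above library mean; inactive means the rest.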 The full list was thinned out, with actives kept by preference.

target: High affinity choline transporter 1 (Homo sapiens) (UniProt Q9GZV3); assay: allosteric activators of human choline transporter – cell-based, membrane potential dye, choline EC20, primary screen (AID 488977); conditions: CHT-expressing cells, at 10 µM, LV-AA mutant CHT in HEK293 cells; stronger effect = higher value
Sequence (Q9GZV3 whole entry, looked up): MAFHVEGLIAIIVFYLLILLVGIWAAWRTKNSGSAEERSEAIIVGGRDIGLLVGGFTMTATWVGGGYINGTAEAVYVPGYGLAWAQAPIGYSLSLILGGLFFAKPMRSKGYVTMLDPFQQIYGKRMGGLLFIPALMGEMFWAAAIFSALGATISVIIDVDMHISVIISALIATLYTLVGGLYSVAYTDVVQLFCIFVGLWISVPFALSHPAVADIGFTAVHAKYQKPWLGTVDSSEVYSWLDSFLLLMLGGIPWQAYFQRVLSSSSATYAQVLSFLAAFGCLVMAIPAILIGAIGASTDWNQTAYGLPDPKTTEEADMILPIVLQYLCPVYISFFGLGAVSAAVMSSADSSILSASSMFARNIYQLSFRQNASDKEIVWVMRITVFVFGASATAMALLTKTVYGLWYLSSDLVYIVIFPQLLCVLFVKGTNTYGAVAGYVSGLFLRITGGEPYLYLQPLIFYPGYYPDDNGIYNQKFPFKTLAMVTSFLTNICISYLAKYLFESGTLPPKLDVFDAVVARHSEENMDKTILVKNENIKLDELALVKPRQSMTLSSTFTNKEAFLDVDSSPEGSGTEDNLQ

| SMILES | B-score |
| --- | --- |
| Cc1nnc(C)c2c(C)n(N)c(C)c12 | 9.77 (active) |
| CCOC(=O)c1cnc2sccn2c1=O | inactive |
| Cc1cc(OCC(=O)N(C)c2c(N)n(Cc3ccccc3)c(=O)[nH]c2=O)c(C(C)C)cc1Cl | inactive |
| CCCNC(=O)c1ccc(N2CCC3(CC2)CC(c2cccc(Br)c2)=NO3)c(NC(=O)c2ccco2)c1 | inactive |
| Cc1cc(O)c(Sc2ccccc2)c(=O)o1 | inactive |
| COc1ccccc1-c1nnc(-c2ccc(F)cc2)o1 | inactive |
| Brc1cnc2ccccc2c1N1CCCCC1 | inactive |
| N#Cc1ccc(/C=C2\CCn3c2nc2cc(C(=O)O)ccc2c3=O)cc1 | 6.78 (active) |
| Cc1nc(N=C(N)N)nc2c(C)cccc12 | 7.11 (active) |
| CCC1Nc2ncnc(N3CCN(c4ccccc4)CC3)c2N(Cc2ccc(Cl)cc2)C1=O (configuration not stated) | inactive |
| COc1cccc(OCC(=O)Nc2ccccc2C(N)=O)c1 | inactive |
| O=[N+]([O-])c1ccc(N2CCNCC2)cc1NCc1cccnc1 | 6.95 (active) |
| Cc1cccn2c(=O)c3cc(C(=O)NCCN4CCOCC4)c(=N)n(Cc4cccnc4)c3nc12 | inactive |
| O=[N+]([O-])c1ccc(N2CCN(S(=O)(=O)c3ccc4ccccc4c3)CC2)cc1NCc1ccco1 | inactive |
| CCCCn1c(N)c(N(CCC(C)C)C(=O)c2ccc(COc3ccccc3)o2)c(=O)[nH]c1=O | 12.1 (active) |
| CCOC(=O)C1CCN(C(=O)COC(=O)C2CCN(S(=O)(=O)c3ccc4c(c3)OCCO4)CC2)CC1 | inactive |
| O=C1N[C@@H](Cc2ccccc2)C(=O)N2[C@H]1C[C@]1(Br)c3ccccc3N(S(=O)(=O)c3ccccc3)[C@H]21 | inactive |
| Cc1cccc(C(=O)Nc2ccccc2N2CCN(c3ccc(F)cc3)CC2)c1 | inactive |
| CC1(C)Cc2c(sc3nc4n(c(=N)c23)CCCCC4)CO1 | 7.43 (active) |
| CN1CCN(c2cc3c(cc2F)c(=O)c(C(=O)O)cn3CCF)CC1 | inactive |
| COc1ccc2oc(C(=O)OCC(=O)N(CC(C)C)c3c(N)n(Cc4ccccc4)c(=O)[nH]c3=O)c(C)c2c1 | inactive |
| CC(C)CC(CO)N1CCN(C(=O)c2ccc(Cl)cc2Cl)CCC1=O (configuration not stated) | inactive |
| Cc1cc2c(cc1C)[n+](C)cn2CC(O)COCC1CC=CCC1 (configuration not stated) | 12.6 (active) |

| SMILES | B-score |
| --- | --- |
| CCCOc1ccccc1C1CC(=O)Nc2cc3c(cc21)OCO3 (configuration not stated) | 7.15 (active) |
| CCN1C(=O)[C@H]2[C@@H](c3ccc(-c4ccc(F)cc4)cc3)N[C@@](Cc3ccccc3)(C(=O)OC)[C@H]2C1=O | inactive |
| Cn1c(=NC(=O)CSCC(=O)N2CCCCC2)sc2ccccc21 | inactive |
| CSc1ccccc1NC(=O)c1cnc2sc(C)cn2c1=O | inactive |
| CC1CCC2(CC1)NC(=O)N(CC(=O)c1ccc3c(c1)OCO3)C2=O (configuration not stated) | inactive |
| COc1cnn(-c2ccc([N+](=O)[O-])cc2)c(=O)c1Cl | inactive |
| COc1cc2c(cc1OC)C(Nc1ccc(S(N)(=O)=O)cc1)=NC(C)(C)C2 | 9.17 (active) |
| O=C(NCC(c1ccco1)N1CCc2ccccc2C1)c1ccccc1Cl (configuration not stated) | inactive |
| COc1ccc(C(=O)NCc2cn3ccccc3n2)cc1 | inactive |
| CC(C)Oc1ccc(S(=O)(=O)N2CCOCC2)cc1NC(=O)C1CSC2(C)CCC(=O)N12 (configuration not stated) | inactive |
| CN1CCN(C2Cc3ccc(Cl)cc3Sc3ccc(F)cc32)CC1 (configuration not stated) | inactive |
| O=C(Nc1ncccc1O)c1ccc(S(=O)(=O)N2CCCC2)cc1 | inactive |
| CCCCCC(=O)N1CCN(S(=O)(=O)c2ccc3c(c2)OCCCO3)CC1 | inactive |
| O=C(NCc1ccccn1)c1cnc2sccn2c1=O | inactive |
| COc1ccc(C(=O)C2CCCN(C(=O)c3ccc(OC)o3)C2)c(C)c1 (configuration not stated) | inactive |
| CCN(CC(=O)Nc1c(F)cccc1F)C(=O)c1ccc(-c2ccccc2)cc1 | inactive |
| CC1=CC(C)(C)N(C(=O)CSc2nnc(-c3ccccc3)o2)c2ccc(C)cc21 | 9.98 (active) |
| COc1ccc(Cl)cc1NC(=O)CN(C)C(=O)c1cc2ccccc2cc1OC | inactive |
| CCc1ccc(Nc2n[n+](-c3ccccc3)c(-c3cccc(Cl)c3Cl)s2)cc1 | inactive |
| COc1ccccc1C(=O)Nc1ccccc1C(=O)Nc1ccccc1 | inactive |
| O=C(Nc1ccccc1N1CCCCC1)c1cccc(F)c1 | inactive |
| COC(=O)[C@]1(C)N[C@H](c2ccc(-c3ccc(Cl)c(Cl)c3)cc2)[C@@H]2C(=O)N(C)C(=O)[C@@H]21 | inactive |
| COc1ccc2nc(/N=C(\N)NC(=O)Nc3ccccc3)nc(C)c2c1 | inactive |

| SMILES | B-score |
| --- | --- |
| COc1cccc(OCCCN2CCCCCC2)c1 | inactive |
| O=C(COC(=O)C1CCN(S(=O)(=O)c2ccc3c(c2)OCCO3)CC1)Nc1ccccc1OC(F)F | 6.95 (active) |
| COc1ccc(C(=O)CN(C(=O)c2ccc(Cl)cc2)N2C(=O)c3ccccc3C2=O)cc1 | inactive |
| COc1cc2c(cc1O)C(SC)=NC(C)(C)C2 | inactive |
| Cc1ccc(NC(=O)CSCC(=O)Nc2sccc2C#N)cc1 | inactive |
| CCn1c(C)cc(=O)cc1-c1ccc(Cl)cc1 | inactive |
| Cc1ccc(NC(=O)c2cnc(SCC(=O)NCC3CCCO3)n(C)c2=O)cc1 (configuration not stated) | inactive |
| C=CCNc1nnc(SCC(=O)N2CCCCC2)c2ccccc12 | inactive |
| CN(C)/C=C/C(=O)c1cnc2sccn2c1=O | 6.34 (active) |
| CN(C(=O)c1cc2c(=O)n3ccccc3nc2s1)C1CCCCC1 | inactive |
| CN1CCN(c2nc(Nc3ccc(O)cc3)nc3ccccc23)CC1 | 6.97 (active) |
| CCOC(=O)C(C)Sc1nc2ccccc2c(=O)n1CC1CCCCC1 (configuration not stated) | inactive |
| COc1ccc(C(CNC(=O)c2cccc(NS(=O)(=O)c3ccc(C)c(F)c3)c2)N2CCCC2)cc1 (configuration not stated) | inactive |
| Cc1ccc(/C=C2\CCn3c2nc2cc(C(=O)O)ccc2c3=O)c(C)c1 | inactive |
| Cc1cc(C)c(S(=O)(=O)N2CCCC2CNC(=O)c2ccc3c(c2)OCO3)c(C)c1 (configuration not stated) | inactive |
| COC(=O)c1cc(OC)c(OC)cc1NC(=O)C1CCCO1 (configuration not stated) | inactive |
| COc1ccc2c(c1)[C@H]1[C@H](CO2)[C@H](c2ccccc2)[C@]2(C)C(=O)Nc3cc(F)c(F)cc3C(=O)N12 | inactive |
| Nc1scc[n+]1Cc1cccc2cccnc12 | 6.75 (active) |
| O=C1CCCCC1Sc1ccc(Cl)cc1[N+](=O)[O-] (configuration not stated) | inactive |
| CCCCOC(=O)Cn1c(=N)n(CCN(CC)CC)c2ccccc21 | inactive |
| Cc1ccc(-c2cc(=O)[nH]c(NCc3ccccc3)n2)cc1 | inactive |
